# Screen size: about 370,000 compounds; about 5,400 (1.5%) were called active. The sample holds actives, similar compounds and a random draw of the others, so the mix is not that of the screen.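 How the source made its calls: active means activation above the mean of all tested compounds plus 3 SD (cut at about 5.5% in these data); inactive means the rest.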
# Tested on: DAF-12 nuclear receptor (Haemonchus contortus)
# Assay: hcDAF-12 driven luciferase reporter activation – cell-based, luminescence, HEK293, lit1-tk-luc reporter, primary screen (AID 652067);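 further: 100% = response to 3 µM Δ7-dafachronic acid high control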
# Settings: HEK293 hcDAF-12 lit1-tk-luc reporter, at 6.8 µM, hits give high values, 0% DMSO, 100% Δ7-dafachronic acid
row,Structure (SMILES),activation
1,O=C(NCCc1csc(-c2ccccc2)n1)c1ccccc1F,-1.62% (inactive)
2,C/C(=N\NC(=O)OC(C)(C)C)c1ccc[nH]1,1.29% (inactive)
3,O=C(Nc1ccn(Cc2ccccc2)n1)c1n[nH]c([N+](=O)[O-])c1Cl,5.98% (active)
4,O=C(NC1CCCCN(Cc2ccc(Cl)cc2)C1=O)c1ccc(Br)cc1 (stereo not given),-2.55% (inactive)
5,Cc1cc(O)c(Sc2ccccc2)c(=O)o1,0.75% (inactive)
6,CC(C)Oc1c(Br)cc(Br)cc1/C=N/NC(N)=S,-4.22% (inactive)
7,COc1ccc(C=C(C#N)C#N)c(CSc2ccccn2)c1,-0.83% (inactive)
8,COc1ccccc1C(=O)N1O[C@]23C=C[C@]14C[C@@H](O)CC[C@]4(C)C2CC[C@]1(C)[C@@H]([C@H](C)/C=C/[C@H](C)C(C)C)CC[C@H]13 (stereo not given in full),0.11% (inactive)
9,CN(C)c1ccnc(Nc2ccc(F)cc2)c1C#N,1% (inactive)
10,CCc1ccc(CNC(=O)CCc2nc(-c3cccs3)no2)cc1,0.59% (inactive)
11,Cc1no[n+]([O-])c1COc1ccccc1/C=C1\NC(=S)NC1=O,-0.17% (inactive)
12,Cc1cc(C(=O)OC(C)C(=O)Nc2cccc(S(=O)(=O)N3CCOCC3)c2)c(C)o1 (stereo not given),-0.06% (inactive)
13,COc1ccc(C)cc1NC(=O)C(OC(=O)c1cccc(S(=O)(=O)N(C)c2ccccc2)c1)c1ccccc1 (stereo not given),0.81% (inactive)
14,COc1cccc(C(NC(C)=O)c2nc(-c3cnc4ccccc4c3)cs2)c1 (stereo not given),-2.08% (inactive)
15,CC(C)CNC(=O)OCc1cn(Cc2ccc(F)cc2)nn1,-2.06% (inactive)
16,Cc1ccc(Cn2cc(COC(=O)N(C)Cc3ccccc3)nn2)cc1,-1.15% (inactive)
17,CCCS(=O)(=O)Nc1c(C(=O)O)[nH]c2ccccc12,3.5% (inactive)
18,C=CCn1c(SCC(N)=O)nnc1-c1ccccc1OC,-0.44% (inactive)
19,CCOC(=O)c1cc2n(c1N)-c1ccccc1C2=O,6.53% (active)
20,O=C(O)Cn1cnc2c(NCc3ccccc3)ncnc21,0.95% (inactive)
21,COc1cccc(N(C(=O)CNC(=O)c2ccco2)C(C(=O)NC2CCCCC2)c2cccnc2)c1 (stereo not given),-0.65% (inactive)
22,O=C(COc1ccccc1Cl)Nc1ccc(C(=O)c2ccc(C(=O)O)cc2)cc1,-0.48% (inactive)
23,COc1nc(N=C(N)N)nc2c(C)cccc12,6.14% (active)
24,CCc1ccc(-c2cc(C(=O)NN3CCN(C)CC3)c3ccccc3n2)cc1,6.67% (active)
25,COc1cc(/C=N/Nc2nc3ccccc3s2)ccc1O,11.4% (active)
26,CCc1ccc(-c2nnn(Cc3nc4ccccc4s3)n2)cc1,3.01% (inactive)
27,C=CCn1c(=NC(=O)c2cccs2)sc2cc(NC(C)=O)ccc21,6.19% (active)
28,O=C1Nc2ccccc2C1=NN=Cc1ccco1,1.9% (inactive)

row,Structure (SMILES),activation
1,CCOc1ccc(C(=O)Nc2ccc(CN3CCOCC3)cc2)cc1Cl,-3.09% (inactive)
2,Cc1cc(NC(=O)c2ccco2)c(=O)n(Cc2c(F)cccc2Cl)c1,-0.57% (inactive)
3,Cn1c(SCC(=O)NC2CCCCC2)nnc1-c1cc2ccccc2o1,-0.36% (inactive)
4,O=[N+]([O-])c1ccc2c(c1)C(O)n1nc(-c3ccccc3)nc1S2 (stereo not given),0.58% (inactive)
5,CC(=O)N1CCN(c2ccccc2NC(=S)NC(=O)c2cc3ccccc3o2)CC1,7.26% (active)
6,COc1ccc(-c2csc(Cc3nc(O)cs3)n2)cc1,10.9% (active)
7,C=CCN=C1NC(c2cccc(C(F)(F)F)c2)C(C(=O)OC)=C(C)N1C (stereo not given),-0.27% (inactive)
8,Cc1ccc(OCc2nnc(SC/C=C/c3ccccc3)n2Cc2ccco2)cc1,-1.14% (inactive)
9,COC(=O)[C@]12C[C@H](CC(=O)N3CCN(C(=O)C4CC4)CC3)C(=O)N(CCC3=CCCCC3)C1=C[C@H](C(C)C)O[C@@H]2C1CC1,-1.23% (inactive)
10,C=CCN(Cc1ccc2c(c1)OCO2)C(C#CC1CC1)C(C)(C)C (stereo not given),-0.69% (inactive)
11,O=C(NCCCN1CCOCC1)c1cc(-c2ccccc2F)no1,-0.99% (inactive)
12,Cc1cccc(N2CCN(Cc3c(C)n(C)n(-c4ccccc4)c3=O)CC2)c1C,-2.12% (inactive)
13,CN(CCO)c1ccc(/C=N/Nc2nncc3ccccc23)cc1,5.57% (inactive)
14,c1ccc(-n2ncc3c(N4CCCC4)ncnc32)cc1,6.43% (active)
15,C/C(Cc1ccccc1)=N\NC(=O)CNC(=O)c1ccc2c(c1)OCCO2,-2.46% (inactive)
16,CC(=O)c1c(Nc2ccccc2)sc(C(=O)c2ccccc2)c1C,-2.59% (inactive)
17,Cc1ccc(-c2csc(N(Cc3ccco3)C(=O)c3cccs3)n2)cc1,-0.42% (inactive)
18,Cc1cc(C)c(/C=C2\C(=O)Nc3ccccc32)[nH]1,6.61% (active)
19,O=C(Cn1c(-c2ccc(Cl)cc2)noc1=O)N1CCN(c2ccccc2F)CC1,-0.55% (inactive)
20,COc1ccc(-c2c3c(=O)n(C)c(=O)n(C)c3cn2-c2cccc(OC)c2)cc1,7.44% (active)
21,Cc1ccnc(NC(=O)CCCOc2ccccc2)c1,2.54% (inactive)
22,Cc1[nH]c2ccccc2c1-c1ccc(Cl)nn1,-0.07% (inactive)
23,Cc1ccccc1NC(=O)C1CCN(c2ncccn2)CC1,0.03% (inactive)
24,CC(C)C(=O)Nc1c(C(=O)c2ccc(F)cc2)oc2ccccc12,-1.93% (inactive)
25,O=C1CC[C@@H](COc2ccc3[nH]cc(-c4ccccc4)c3c2-c2ccccc2)N1,-1.8% (inactive)
26,CC(C)C[C@H](NC(=O)CC1CCCC1)C(=O)N1CCC[C@H]1C(=O)NCc1ccccc1,-1.97% (inactive)
27,CCCOC(=O)Cc1c(O)c2ccccc2[nH]c1=O,0.81% (inactive)

# From PubChem BioAssay AID652067 (The Scripps Research Institute Molecular Screening Center, 2013)
